# Compounds with a hit are over-represented: about 2.9% of the library has one in this group of screens.
# HIF-2a inh: inhibitors of HIF-2a; 786-0 RCC cells HIF-2a reporter, luciferase luminescence, overnight; hit rate 0.72% among 360,000; inhibition, % at 18.8 µM;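 active = inhibition of the luminescence signal of 40% or more relative to plate controls, in a single-dose primary screen at 18.75 µM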
# CF NFkB block: inhibitors of cystic fibrosis induced NF-kB; inhibition, % at 5 µM; KKLEB NF-kB-GFP reporter, PAF-induced, GFP fluorescence overnight; hit rate 0.86% among 360,000;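 active = at least 50% inhibition at 5 µM, scaled per plate between neutral and stimulator controls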;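 note: PAF is a Pseudomonas aeruginosa culture filtrate used as stimulus; plate controls were PAF-stimulated DMSO wells for no effect and unstimulated DMSO wells for full effect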
# KKLEB cytotox: CF airway cell cytotoxicity counter-screen | AID 602141 | hit rate 0.36% among 360,000 | activity change (cytotoxicity), % at 5 µM | KKLEB CF airway cells viability, ATPlite luminescence, overnight; active compounds read low; cells stimulated with P. aeruginosa culture filtrate;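 active = corrected activity change at or below -50% at 5 µM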
# EBV LMP1 NFkB: inhibitors of Epstein-Barr LMP1-induced NF-kappaB reporter; AID 504558; hit rate 0.69% among 350,000; LMP1-induced NF-kappaB luciferase reporter cells, luminescence; inhibition, % at 12.5 µM; in the data active = inhibition above about 41%; inconclusive = no clear call, values can overlap the other calls;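 note: 0% = neutral control wells and 100% = reference inhibitor control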
# Shn3 inh set2: inhibitors of Schnurri-3 3'UTR reporter in osteoblasts; Clone20 osteoblast Shn3 3'UTR firefly luciferase, 24 h; inhibition, % at 12.5 µM; hit rate 0.52% among 360,000;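 active = mean inhibition of at least 75% with every replicate also reaching 75%; inconclusive = mean inhibition at least 75% but some replicate below; inactive = mean inhibition below 75%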;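 note: 0% = median of neutral control wells and 100% = pilot-screen positive control compound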
# Peg3 promoter: inhibitors of Peg3 promoter. hit rate 1.7% among 360,000. inhibition, % at 20 µM. HeLa PEG-Prom luciferase reporter, luminescence, overnight;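 active = inhibition of at least 50% at 20 µM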
# Starred values were filed as active, the others as inactive; ? = inconclusive; . = no result given.
SMILES,HIF-2a inh,CF NFkB block,KKLEB cytotox,EBV LMP1 NFkB,Shn3 inh set2,Peg3 promoter
CCCCN(CC)S(=O)(=O)c1ccc(C(=O)N(CCCN(C)C)c2nc3cc(C)cc(C)c3s2)cc1,21,8,-24,0,11,103*
C(=NN=C(NN=Cc1cccs1)NN=Cc1cccs1)c1cccs1,-123,-21,1,-4,-8,78*
COc1ncnc2c1ncn2CCCN1CCN(c2ncccn2)CC1,1,4,9,3,-3,-1
Cc1ccc(C)c(NC(=O)/C(C#N)=C/c2cn(CC(=O)NCc3ccco3)c3ccccc23)c1,5,28,-45,-15,57,51*
O=C1/C(=C\c2ccc(Cl)c(Cl)c2)CN(C(=O)CCN2CCOCC2)C/C1=C/c1ccc(Cl)c(Cl)c1,94*,90*,-78*,2,99*,98*
CCc1nn(C(CC)C(=O)NCC(C)c2ccccc2)c(=O)c2cc3occc3n12 (centres undefined),12,0,9,0,-12,12
CNC(=S)SCCOc1ccccc1C,-14,-5,-8,-2,-27,-14
Cc1cccc(NC(c2ccc(C)s2)c2ccc3ccc(C)nc3c2O)n1 (centres undefined),66*,41,-23,-12,59,45
Cc1ccsc1C(=O)N1CCC1(C)C(=O)Nc1ccc2c(c1)OCCO2 (centres undefined),12,-18,-5,.,-35,-8
CC(C)(C)OC(=O)NCCCC[C@H](NC(=O)c1nc[nH]c1C(=O)NCc1ccc(CNC(=O)OC(C)(C)C)cc1)C(=O)OC(C)(C)C,10,-9,1,-11,17,10
COc1ccc(/C(CC2OC(=O)c3ccccc32)=N\NC(N)=O)cc1 (centres undefined),5,-6,20,65*,-36,-1
O=C(NCC1CCCO1)c1cccc2c1C(=O)c1ccc(N3CCC(Cc4ccccc4)CC3)cc1S2(=O)=O (centres undefined),27,-5,10,19,18,63*
Cc1cc(C)c2nc(NNC(=O)c3cc(-c4cccs4)nc4ccccc34)sc2c1,2,12,-4,16,1,52*
Nc1nnc(CC(=O)Nc2ccccc2)s1,-9,9,-3,-15,-9,-19
Cc1ccc(/C=C/c2nc3ccccc3s2)s1,22,-1,-28,43*,13,-26
O=C(CCc1ccccc1)NNC(=O)c1cccc(F)c1,-10,-5,13,11,6,4
COC(=O)c1cccc(NC(=O)c2cc3ccccc3o2)c1,-26,-49,-5,-21,-60,-151
O=C(Nc1ccc(C(O)(C(F)(F)F)C(F)(F)F)cc1)c1ccc(Cl)c([N+](=O)[O-])c1,-51,0,-1,-3,5,58*
CCOc1ccc(-c2ccc(SCC(=O)Nc3nnc(CC)s3)nn2)cc1,-176,-3,-25,2,-29,-242
CC(=O)Nc1ccc(NC(=O)c2cccc(C(=O)OC(C)C)n2)cc1,1,-1,5,2,1,-2
O=C(Nc1ccccc1)Nc1nnc(-c2ccccc2)o1,-85,1,-3,-3,-10,-60
O=C(CCn1ccc2cc(S(=O)(=O)N3CCCC3)ccc21)NCCc1ccccc1,-3,-14,20,72*,-1,12
COc1ccccc1OCc1ccc(C(=O)c2ccccc2)cc1,-205,3,6,63*,-6,-127
COC(=O)c1c(N2C(=O)[C@H]3[C@@H](C2=O)[C@]2(C(=O)Nc4c(C)cccc42)N2CCC[C@@H]32)sc(C)c1C,25,16,-21,3,17,56*
Cc1nc(C)c(-c2csc(Nc3ccccn3)n2)s1,-224,8,6,-1,-73,-161
SMILES,HIF-2a inh,CF NFkB block,KKLEB cytotox,EBV LMP1 NFkB,Shn3 inh set2,Peg3 promoter
O=C(CSc1ccc(Br)cc1)N1CCN(C(=O)c2ccco2)CC1,-3,2,-2,10,-20,10
CCON1C(=O)C2(CCCCC2)C(=O)C12C=CCCC2 (centres undefined),1,-8,12,85*,-15,-3
Cc1ccc(/C=C/c2nc3ccccc3c(=O)[nH]2)cc1,-217,-3,-69*,45*,10,3
Cc1cccc([C@@H]2[C@@H]3C(=O)N(Cc4ccccc4)C(=O)[C@@H]3[C@]3(Cc4ccc(Cl)cc4)C(=O)N(c4cccc(Br)c4)C(=O)N23)c1,4,-18,-1,-9,6,10
O=C1Nc2c(Br)cc(Br)c3cccc1c23,2,-22,-3,9,7,74*
COc1cccc(/C=C/c2ccc3cccc(O)c3n2)c1OC,-313,-63,-23,0,10,90*
CCN(Cc1ccccc1)S(=O)(=O)c1ccc(C(=O)N(CCCN(C)C)c2nc3c(F)cccc3s2)cc1,7,20,-14,0,7,1
Cc1ccccc1OC1CCN(C(=O)C2CCC(=O)N(C3CCCC3)C2)CC1 (centres undefined),5,-2,-5,-3,33,11
CNc1nc(NCc2ccccc2)c2ccccc2n1,9,-22,-1,-37,35,-1
CC(=O)N1CCN(c2ccc(NC(=O)c3ccc(Br)o3)cc2Cl)CC1,-96,-14,8,-7,.,-52
O=S(=O)(Cc1ccccc1)N1CCN(c2ncccn2)CC1,-9,-2,-14,-7,-26,12
CCOC1=C2CN(S(=O)(=O)c3ccc(C)cc3)[C@H](c3cccc4ccccc34)C[C@H]2C(C#N)(C#N)C(C#N)(C#N)C1,15,39,-13,.,61,52*
CC1CC(C)(C)CC2(C1)NC(=O)N(CC(=O)N(Cc1ccccc1)c1ccccc1)C2=O (centres undefined),10,5,17,14,1,-3
COc1ccc(CC(N)c2csc(NC(=O)c3ccc(OC)cc3)n2)cc1 (centres undefined),-6,0,-7,.,4,16
CCN(CC)CCC(=O)N1C/C(=C/c2ccccc2)C(=O)/C(=C\c2ccccc2)C1,83*,86*,-46,?,75,94*
COc1ccc2c(c1OC)CN1CCc3cc4c(cc3[C@@H]1[C@@H]2O)OCO4,-40,-1,-15,-2,-15,-37
O=C(C#Cc1cccc([N+](=O)[O-])c1)c1ccccc1,26,97*,-64*,46*,93*,107*
CCc1ccc(S(=O)(=O)/N=C2\C=C(Nc3cccc(C(=O)O)c3)C(=O)c3ccccc32)cc1,-68,96*,-46,-9,15,-153
Cc1nc(SCC(=O)Nc2ccc(F)cc2)c(C#N)c(C)c1CC(=O)c1ccc(Br)cc1,9,33,-35,4,33,91*
CCC(C)(C)NC(=O)C(c1ccc(F)cc1)N(Cc1cccc(OC)c1)C(=O)c1cnccn1 (centres undefined),-5,1,18,8,-6,58*
CSc1nc(N)nc2c1ncn2CC(=O)N1CCN(Cc2c(C)cc(C)cc2C)CC1,15,4,-2,38,89*,1
Cc1ccc(OCCC(=O)OCC(=O)Nc2ccc3[nH]c(=O)[nH]c3c2)cc1,15,28,-10,-3,-10,-4
CC(C)(C)C(=O)Cn1ncc(N2CCCC2)c(Br)c1=O,-160,-3,15,-13,-41,-168

# Screens deposited in PubChem BioAssay by several laboratories.
